Laboratory results taken from PubChem BioAssay (Tox21).
Inconclusive results are not listed. Where a call stands in place of a potency, no number is given. Calls of active or inactive are those of the source. Calls follow the shape of the full dose curve.

target: Peroxisome proliferator-activated receptor delta (Homo sapiens) (UniProt Q03181); assay: qHTS assay to identify small molecule agonists of the peroxisome proliferator-activated receptor delta (PPARd) signaling pathway (AID 743212); details: HEK293H PPARd-UAS-bla, beta-lactamase FRET ratio, 17 h; series mostly up to 62.6 µM
Description: U.S. Tox21 Program National Center for Advancing Translational Sciences [NCATS] NIH Chemical Genomics Center [NCGC] U.S. Environmental Protection Agency [EPA] National Institutes of Environmental Health Sciences [NIEHS] National Toxicology Program [NTP] U.S. Food and Drug Administration [FDA] Tox21 Assay Overview: The peroxisome proliferator-activated receptors (PPARs) are lipid-activated transcription factors of the nuclear receptor superfamily with three distinct subtypes namely PPAR alpha, PPAR delta (PPARd) and PPAR gamma. All these subtypes heterodimerizes with Retinoid X receptor (RXR) and have different physiological functions. […] To identify the compounds that activate PPAR-delta signaling, GeneBLAzer PPAR delta UAS-bla HEK293H cell line (Invitrogen, Carlsbad, CA, USA) containing a beta-lactamase reporter gene under the control of an Upstream Activator Sequence (UAS) was used to screen the Tox21 compound library.
Tox21 Assay Protocol Summary: PPARd-bla cells were dispensed at 3000 cells/6uL/well in 1536-well black wall/clear bottom plates using a Multidrop Combi (Thermo Fisher Scientific, Waltham, MA) dispenser. After the assay plates were incubated at 37 C and 5% CO2 for 5 h, 23 nL of compounds dissolved in DMSO, positive controls or DMSO only was transferred to the assay plate by a Pintool station (Kalypsys, San Diego, CA). The assay plates were incubated at 37C for 17 h. After 1 uL of LiveBLAzerTM B/G FRET substrate was added using a Bioraptr Flying Reagent Dispenser (FRD) workstation (Beckman Coulter, Indianapolis, IN, USA), the plates were incubated at room temperature for 2 h, and fluorescence intensity was measured by an Envision plate reader (PerkinElmer, Shelton, CT).

Peroxisome proliferator-activated receptor delta (Homo sapiens), sequence (Q03181 whole entry, looked up): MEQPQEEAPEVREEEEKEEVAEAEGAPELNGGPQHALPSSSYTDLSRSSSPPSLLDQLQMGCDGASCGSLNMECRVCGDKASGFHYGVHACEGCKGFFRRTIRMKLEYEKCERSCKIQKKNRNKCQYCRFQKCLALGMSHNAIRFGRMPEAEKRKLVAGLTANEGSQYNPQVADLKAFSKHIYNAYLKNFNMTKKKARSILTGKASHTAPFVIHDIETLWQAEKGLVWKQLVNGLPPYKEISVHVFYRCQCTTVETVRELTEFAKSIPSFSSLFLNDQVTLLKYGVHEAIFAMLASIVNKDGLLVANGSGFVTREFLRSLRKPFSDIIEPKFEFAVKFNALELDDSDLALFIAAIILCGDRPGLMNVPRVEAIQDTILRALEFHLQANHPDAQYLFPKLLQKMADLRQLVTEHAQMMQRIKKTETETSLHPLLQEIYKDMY

Row | Structure (SMILES) | Potency | activation
1 | OCCOc1cccc(OCCO)c1 | inactive | –
2 | CCC(CC)C(=O)O | inactive | –
3 | O=C(OCCN1CCOCC1)c1cccnc1Nc1cccc(C(F)(F)F)c1 | inactive | –
4 | CCCOC(C)=O | inactive | –
5 | CCCCCCCCCCCCCCCCCCCl | – | 0.183% [at 5.95 µM] (inactive)
6 | O=C(O)CNc1ccccc1 | inactive | –
7 | O=C(OC1C[C@H]2CC[C@@H](C1)[N+]21CCCC1)C(O)(c1ccccc1)c1ccccc1 (stereo not given in full) | inactive | –
8 | Clc1ccccc1-c1nc(-c2ccncc2)no1 | inactive | –
9 | C=C[Si]1(C)O[Si](C)(C=C)O[Si](C)(C=C)O[Si](C)(C=C)O1 (stereo not given) | inactive | –
10 | CCCCCC1CCC(=O)O1 (stereo not given) | inactive | –
11 | Nc1ccc(F)cc1F | inactive | –
12 | O=[N+]([O-])c1cccc(I)c1 | inactive | –
13 | O=C(OCCCCCOC(=O)c1ccccc1)c1ccccc1 | inactive | –
14 | C/C(=C(\CCO)SS/C(CCO)=C(\C)N(C=O)Cc1cnc(C)nc1N)N(C=O)Cc1cnc(C)nc1N | inactive | –
15 | CC(=O)Nc1cccc(N)c1 | inactive | –
16 | CC1(C)CC(O)CC(C)(C)N1[O] | inactive | –
17 | COC(=O)Cc1cccc2ccccc12 | inactive | –
18 | O=c1[nH]nc(-c2ccc([N+](=O)[O-])o2)o1 | inactive | –
19 | O=P(c1ccccc1)(c1ccccc1)c1ccccc1 | inactive | –
20 | CCC[Si](OC)(OC)OC | inactive | –

Row | Structure (SMILES) | Potency | activation
21 | CCCCCCCCCCCCCCCCC(=O)O | inactive | –
22 | Clc1cc(Cl)c2c(c1)N=C1CCCCCN1C2 | inactive | –
23 | NC(=O)c1ccccc1C(N)=O | inactive | –
24 | CC[C@H](NC(C)C)[C@H](O)c1ccc(O)c2[nH]c(=O)ccc12 | inactive | –
25 | Cc1ccc(S(=O)(=O)NC(=O)NC2CCCC2)cc1 | inactive | –
26 | CCc1cnc(C(=O)O)c(C(=O)O)c1 | inactive | –
27 | CC(C)CCCCCCCOC(=O)c1ccc(C(=O)OCCCCCCCC(C)C)c(C(=O)OCCCCCCCC(C)C)c1 | inactive | –
28 | CCCC(=O)OCc1ccccc1 | inactive | –
29 | C=Cc1ccc(C=C)cc1 | inactive | –
30 | Cc1ccc(NC=O)c(C)c1 | inactive | –
31 | O=C(Cl)c1cc(Cl)cc(Cl)c1 | inactive | –
32 | CC(=O)CC/C=C(\C)CC/C=C(\C)CC/C=C(\C)CCC=C(C)C | inactive | –
33 | O=Cc1ccc(Cl)c([N+](=O)[O-])c1 | inactive | –
34 | C1=COCCC1 | inactive | –
35 | C1CCN(CN2CCCCC2)CC1 | inactive | –
36 | CC1(C)[C@@H]2CC[C@]3(C2)[C@@H]1C(=O)CCC3(C)C | inactive | –
37 | C=CCCC | inactive | –
38 | O=C1c2ccccc2C(=O)C1c1ccc2cc(S(=O)(=O)O)cc(S(=O)(=O)O)c2n1 | inactive | –
39 | COc1ccc(CN(CCN(C)C)c2ncccn2)cc1 | inactive | –
40 | NC(=O)c1cc[n+](CC2=C(C(=O)[O-])N3C(=O)[C@@H](NC(=O)Cc4cccs4)[C@H]3SC2)cc1 | inactive | –
